Screening data as filed in PubChem BioAssay.
CIT2-GFP yeast: modulators of TOR pathway CIT2-GFP in S. cerevisiae; GFP response vs DMSO, % at 10 µM; S. cerevisiae CIT2-GFP strain, flow cytometry, 3 h; 100 means same as DMSO wells; 320,000 compounds, 0.065% hits; AID 2029;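 active means GFP response relative to DMSO above a set limit, near the screen mean plus 3 SD, cut at about 150% in these data; inconclusive means Fewer than 70 cells measured for a yeast strain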;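 further: ratio of well median GFP fluorescence to mean of DMSO wells on the plate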
RPL19A-GFP yeast: alters RPL19A-GFP fluorescence in TOR pathway yeast screen | S. cerevisiae RPL19A-GFP strain, flow cytometry, 3 h; hits give low values | percent response vs DMSO, % at 10 µM | 330,000 compounds, 0.3% hits | AID 2025;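 active means percent response vs DMSO below 50%; inconclusive means fewer than 70 events counted for the yeast strain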;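 further: median channel GFP fluorescence of the barcoded RPL19A-GFP strain; ratio of sample median GFP to plate DMSO average so 100% = DMSO; lower means less RPL19A-GFP as with rapamycin TOR inhibition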
MEP2 TOR yeast: yeast TOR pathway MEP2-GFP modulation; S. cerevisiae MEP2-GFP strain, flow cytometry GFP, 3 h; 100% = DMSO control level; GFP response vs DMSO, % at 10 µM; 330,000 compounds, 0.51% hits; AID 2016;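 active means GFP response versus DMSO above a set limit, roughly screen mean plus 3 SD, cut at about 180% in these data; inconclusive means fewer than 70 cells counted for a yeast strain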;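 further: median GFP fluorescence of the barcode-gated MEP2-GFP cells per well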
AGP1-GFP MLPCN: modulators of TOR pathway AGP1-GFP in S. cerevisiae. GFP response vs DMSO, % at 10 µM. 320,000 compounds, 0.02% hits. S. cerevisiae AGP1-GFP multiplex flow cytometry, 3 h; GFP as percent of DMSO wells;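 active means GFP response relative to DMSO above a set limit, near screen average plus 3 SD, cut at about 150% in these data; inconclusive means fewer than 70 cells counted for the yeast strain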;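 further: median GFP channel fluorescence of the gated AGP1 strain per well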
Pemphigus Ab inh: human desmoglein-3 autoantibody binding inhibition; P32926; DSG3-coupled beads, scFv-anti-DSG3-GFP binding, flow cytometry; hits give low values; binding (percent of control), % at 10 µM; 310,000 compounds, 0.48% hits; AID 588358;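 active means binding more than 3 SD below its plate's average and above zero; inconclusive means below that plate limit but binding exactly zero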;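 further: hits lower antibody fragment binding to DSG3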
Target sequence (P32926 whole entry, looked up, the tested form may be a part): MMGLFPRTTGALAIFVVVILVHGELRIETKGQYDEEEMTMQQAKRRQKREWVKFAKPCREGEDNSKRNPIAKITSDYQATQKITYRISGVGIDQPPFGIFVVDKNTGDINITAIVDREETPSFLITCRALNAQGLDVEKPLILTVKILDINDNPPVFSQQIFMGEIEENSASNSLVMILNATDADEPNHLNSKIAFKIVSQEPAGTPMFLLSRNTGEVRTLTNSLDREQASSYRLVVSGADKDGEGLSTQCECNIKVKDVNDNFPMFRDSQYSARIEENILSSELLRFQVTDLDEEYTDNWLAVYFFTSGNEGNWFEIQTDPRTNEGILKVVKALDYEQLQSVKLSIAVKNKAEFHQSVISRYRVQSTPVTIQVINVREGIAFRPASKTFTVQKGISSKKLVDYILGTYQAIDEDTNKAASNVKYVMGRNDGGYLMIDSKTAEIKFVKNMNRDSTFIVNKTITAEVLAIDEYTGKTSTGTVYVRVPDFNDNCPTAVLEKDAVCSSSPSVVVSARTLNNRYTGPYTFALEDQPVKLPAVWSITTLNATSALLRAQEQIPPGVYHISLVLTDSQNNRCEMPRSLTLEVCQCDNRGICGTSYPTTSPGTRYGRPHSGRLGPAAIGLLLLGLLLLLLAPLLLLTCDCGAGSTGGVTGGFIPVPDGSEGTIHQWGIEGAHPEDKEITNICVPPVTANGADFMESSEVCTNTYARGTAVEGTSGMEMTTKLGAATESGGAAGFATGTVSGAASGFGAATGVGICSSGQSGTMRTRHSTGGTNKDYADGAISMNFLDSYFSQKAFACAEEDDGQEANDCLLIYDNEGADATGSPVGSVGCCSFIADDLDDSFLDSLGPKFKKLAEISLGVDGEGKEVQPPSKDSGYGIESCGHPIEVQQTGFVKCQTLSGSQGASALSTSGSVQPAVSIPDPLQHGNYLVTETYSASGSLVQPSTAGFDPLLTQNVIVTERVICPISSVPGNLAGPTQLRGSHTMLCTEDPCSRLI
LAP4 TOR yeast: alters LAP4-GFP fluorescence in TOR pathway yeast screen. AID 2023. GFP response vs DMSO, % at 10 µM. 320,000 compounds, 0.34% hits. S. cerevisiae LAP4-GFP multiplex, flow cytometry GFP, 3 h; median GFP as percent of DMSO wells;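 active means GFP response vs DMSO above a set limit, about the screen mean plus 3 SD, cut at about 150% in these data; inconclusive means under 70 cell events counted for the yeast strain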
* marks the source's active call; other numbers are inactive results; [ ] = another dose, or the depositor's remark. Only some compounds are listed: those with a hit (about 1.2% of all), similar ones and a draw of the others.

Results for Cc1cccc(NC(=O)C2CCCN(S(=O)(=O)c3ccc4c(c3)oc(=O)n4C)C2)c1 (configuration not stated) ?
CIT2-GFP yeast: inconclusive; RPL19A-GFP yeast: 45*[may fluoresce violet]; MEP2 TOR yeast: 202*[may fluoresce violet]; AGP1-GFP MLPCN: inconclusive; Pemphigus Ab inh: 100; LAP4 TOR yeast: 93

How did CCN(C(=O)CN1C(=O)NC2(CCc3ccccc32)C1=O)C1CCS(=O)(=O)C1 (configuration not stated) do in these assays?
CIT2-GFP yeast: 87; RPL19A-GFP yeast: 97; MEP2 TOR yeast: 100; AGP1-GFP MLPCN: 97; Pemphigus Ab inh: 100; LAP4 TOR yeast: 97

How did Cc1ccc(CC(=O)NCC(O)c2ccccc2)cc1 (configuration not stated) do in these assays?
CIT2-GFP yeast: inconclusive; RPL19A-GFP yeast: 46*[may fluoresce violet]; MEP2 TOR yeast: 284*[may fluoresce violet]; AGP1-GFP MLPCN: inconclusive; Pemphigus Ab inh: 120; LAP4 TOR yeast: 85

Results for COc1ccc(-n2c(=O)c3c4c(sc3n(CC(=O)NCC3CCCO3)c2=O)CN(C(C)=O)CC4)cc1OC (configuration not stated) ?
Pemphigus Ab inh: 92

What do the screens show for `CCN(CC)S(=O)(=O)c1ccc(N2CCN(C)CC2)c(NC(=O)c2cc(=O)c3ccccc3o2)c1`?
CIT2-GFP yeast: inconclusive; RPL19A-GFP yeast: 39*[may fluoresce violet]; MEP2 TOR yeast: inconclusive; AGP1-GFP MLPCN: inconclusive; Pemphigus Ab inh: 94; LAP4 TOR yeast: inconclusive

Results for Cc1ccc(S(=O)(=O)c2nc(-c3ccc(F)cc3)oc2N2CCOCC2)cc1 ?
CIT2-GFP yeast: 100; RPL19A-GFP yeast: 99; MEP2 TOR yeast: 99; AGP1-GFP MLPCN: 103; Pemphigus Ab inh: 103; LAP4 TOR yeast: 103

How did O=C(NCc1ccccn1)c1nc(Cn2cc([N+](=O)[O-])cn2)no1 do in these assays?
CIT2-GFP yeast: 96; RPL19A-GFP yeast: 91; MEP2 TOR yeast: 90; AGP1-GFP MLPCN: 96; LAP4 TOR yeast: 98

Results for Cc1[nH]c2ccccc2c1C(=O)C(C)OC(=O)C1CCC1 (configuration not stated) ?
CIT2-GFP yeast: 64; RPL19A-GFP yeast: 68; MEP2 TOR yeast: 103; AGP1-GFP MLPCN: 57; Pemphigus Ab inh: 103; LAP4 TOR yeast: 189*

How did CC1CN(C(=O)COC(=O)c2cncc(Br)c2)CC(C)O1 (configuration not stated) do in these assays?
Pemphigus Ab inh: 106

Results for Nc1ccc2c(c1)C(=O)C(=O)c1ccccc1-2 ?
CIT2-GFP yeast: 102; RPL19A-GFP yeast: 100; MEP2 TOR yeast: 145; AGP1-GFP MLPCN: 115; Pemphigus Ab inh: 95; LAP4 TOR yeast: 189*

What do the screens show for `O=S(=O)(Nc1cccc(-c2ccc(N3CCCCCC3)nn2)c1)c1ccccc1F`?
CIT2-GFP yeast: 99; RPL19A-GFP yeast: 47*; MEP2 TOR yeast: 117; AGP1-GFP MLPCN: 15; Pemphigus Ab inh: 98; LAP4 TOR yeast: 79

Results for O=C(c1ccc(Br)cc1)N(Cc1ccco1)C1CCS(=O)(=O)C1 (configuration not stated) ?
CIT2-GFP yeast: inconclusive; RPL19A-GFP yeast: 20*[may fluoresce violet]; MEP2 TOR yeast: 161; AGP1-GFP MLPCN: inconclusive; Pemphigus Ab inh: 95; LAP4 TOR yeast: 88

What do the screens show for `CCN1CCN(c2c(Cl)cccc2NC(=O)c2ccc([N+](=O)[O-])o2)CC1`?
CIT2-GFP yeast: 108; RPL19A-GFP yeast: 110; MEP2 TOR yeast: 101; AGP1-GFP MLPCN: 121; LAP4 TOR yeast: 108

What do the screens show for `CCN(c1ccccc1)S(=O)(=O)c1nnc(NC(=O)C(C)C)s1`?
CIT2-GFP yeast: inconclusive; RPL19A-GFP yeast: 22*[may fluoresce violet]; MEP2 TOR yeast: 338*[may fluoresce violet]; AGP1-GFP MLPCN: inconclusive; Pemphigus Ab inh: 108; LAP4 TOR yeast: 60

Results for CCOC(=O)c1ccccc1OC(=O)CS(=O)c1ccccc1[N+](=O)[O-] (configuration not stated) ?
CIT2-GFP yeast: 85; RPL19A-GFP yeast: 94; MEP2 TOR yeast: 93; AGP1-GFP MLPCN: 92; Pemphigus Ab inh: 79; LAP4 TOR yeast: 98

Results for C/C(=N\OC(=O)c1cccc(C)c1)c1sc(-c2ccccc2)nc1C ?
CIT2-GFP yeast: 103; RPL19A-GFP yeast: 102; MEP2 TOR yeast: 121; AGP1-GFP MLPCN: 107; Pemphigus Ab inh: -28*; LAP4 TOR yeast: 109

How did COc1ccccc1-c1noc2c1C(=O)NCC2 do in these assays?
Pemphigus Ab inh: 100

How did O=C(COC(=O)CSc1ccc([N+](=O)[O-])cc1)NCCc1ccccc1 do in these assays?
CIT2-GFP yeast: 104; RPL19A-GFP yeast: 95; MEP2 TOR yeast: 91; AGP1-GFP MLPCN: 102; Pemphigus Ab inh: 104; LAP4 TOR yeast: 109

What do the screens show for `COc1ccc(S(=O)(=O)N2CCCCCC2)cc1NC(=O)CCNC(=O)c1ccc(Cl)cc1`?
Pemphigus Ab inh: 98

What do the screens show for `COc1ccc2c(c1)c1c(c(=O)n(-c3ccc(C)cc3)c(=O)n1CC(=O)NCC1CCCO1)n2C` (configuration not stated)?
Pemphigus Ab inh: 102

What do the screens show for `c1ccc(CCN=C2CCCc3c2[nH]c2ccccc32)cc1`?
CIT2-GFP yeast: 90; RPL19A-GFP yeast: 98; MEP2 TOR yeast: 98; AGP1-GFP MLPCN: 103; Pemphigus Ab inh: 103; LAP4 TOR yeast: 115

What do the screens show for `Nc1ccc(CC2SC(=O)NC2=O)cc1` (configuration not stated)?
CIT2-GFP yeast: inconclusive; RPL19A-GFP yeast: 51; MEP2 TOR yeast: 416*[may fluoresce violet]; AGP1-GFP MLPCN: inconclusive; Pemphigus Ab inh: 100; LAP4 TOR yeast: 132

Results for O=C(O)CSc1cccc[n+]1[O-] ?
CIT2-GFP yeast: 95; RPL19A-GFP yeast: 96; MEP2 TOR yeast: 99; AGP1-GFP MLPCN: 99; Pemphigus Ab inh: 100; LAP4 TOR yeast: 93

How did CCCCCCCCOC(=O)CCc1c(C)[nH]c(=S)[nH]c1=O do in these assays?
CIT2-GFP yeast: 103; RPL19A-GFP yeast: 102; MEP2 TOR yeast: 101; AGP1-GFP MLPCN: 101; Pemphigus Ab inh: 11*; LAP4 TOR yeast: 102

Results for O=C(O)CCC(=O)Nc1ccc(-c2csc(Nc3cccc4ccccc34)n2)cc1 ?
CIT2-GFP yeast: 102; RPL19A-GFP yeast: 96; MEP2 TOR yeast: 96; AGP1-GFP MLPCN: 101; Pemphigus Ab inh: 100; LAP4 TOR yeast: 100

How did O=C(CC1C[C@H](C(=O)N2CCOCC2)[C@@]2(CCC3CCCC3)c3[nH]c4ccccc4c3CCN2C1=O)NCc1ccco1 (some centres not stated) do in these assays?
CIT2-GFP yeast: 99; RPL19A-GFP yeast: 103; MEP2 TOR yeast: 100; AGP1-GFP MLPCN: 103; Pemphigus Ab inh: 93; LAP4 TOR yeast: 98
